Only a selection was taken, and hits are over-represented in it overall.
RMI FANCM FP: inhibitors of human RMI core complex binding to FANCM MM2; Fluorescence polarization, RMI core complex with F-MM2 peptide; stronger effect = lower value; FP signal (polarization) at 33 µM; 70,000 tested, 0.58% active; in the data active = FP signal below about 40
* marks the source's active call; other numbers are inactive results; ! = a repeat was not active.

How did COC(=O)c1cc(-c2ccc([N+](=O)[O-])cc2)n[nH]1 do in these assays?
RMI FANCM FP: 56

How did NC(=O)Nc1ccc(F)cc1F do in these assays?
RMI FANCM FP: 57

What do the screens show for `Cc1ccc(N2CCN(S(=O)(=O)c3cc(Cl)ccc3Cl)CC2)c(C)c1`?
RMI FANCM FP: 64

How did O=C(NNC(=O)c1cccs1)c1cncc(C#Cc2ccccc2)c1 do in these assays?
RMI FANCM FP: 55

How did COc1cc(/C=N\n2c(C)nc3c(ncn3-c3ccccc3)c2=O)cc(OC)c1OC do in these assays?
RMI FANCM FP: 86

How did CN(C1(C)CCS(=O)(=O)C1)S(=O)(=O)c1ccc(C(C)(C)C)cc1 (stereo unspecified) do in these assays?
RMI FANCM FP: 55

What do the screens show for `CC(C)(C)c1cc(N2CCN(C3CCCC3)CC2)n2ncc(-c3ccccc3)c2n1`?
RMI FANCM FP: 60

What do the screens show for `COCCN1CCCc2ccc(NS(=O)(=O)c3ccc(OC)cc3)cc21`?
RMI FANCM FP: 58

How did Oc1c(Cl)cc(Cl)cc1C=Nc1ccc(N2CCOCC2)cc1 do in these assays?
RMI FANCM FP: 50

What do the screens show for `Cc1[nH]c2ccccc2c1C(c1ccco1)c1c(C)[nH]c2ccccc12`?
RMI FANCM FP: 135

How did COc1ccccc1N=Cc1ccccc1OC(=O)c1ccccc1Br do in these assays?
RMI FANCM FP: 58

Results for O=C(c1ccc(S(=O)(=O)N2CCOCC2)cc1)N1CCN(CCN2C(=O)c3cccc4cccc(c34)C2=O)CC1 ?
RMI FANCM FP: 55

What do the screens show for `O=C(O)c1cccc(Nc2nc3ccccc3nc2NS(=O)(=O)c2ccc(F)cc2)c1`?
RMI FANCM FP: 58

Results for COc1ccc(Oc2cc(C(F)(F)F)ccn2)cc1 ?
RMI FANCM FP: 47

Results for COc1ccc(CCNc2cc(C)c(C#N)c3nc4ccccc4n23)cc1OC ?
RMI FANCM FP: 52

What do the screens show for `O=C1Nc2ccccc2C1Cc1ccc(N=Cc2cc(Cl)cc(Cl)c2O)cc1` (stereo unspecified)?
RMI FANCM FP: 37

How did O=C(NCc1ccc(-c2cccs2)s1)NC(=O)c1ccc(Cl)cc1 do in these assays?
RMI FANCM FP: 55

How did COc1ccc(-c2cc(-c3ccccc3)nc3sc(C(=O)NCC4CCCO4)c(N)c23)cc1 (stereo unspecified) do in these assays?
RMI FANCM FP: 9*

Results for O=C(O)c1cccc2cccc(-c3cccc4cccc(C(=O)O)c34)c12 ?
RMI FANCM FP: 53

How did N/C(CC(=O)Nc1ccc(F)c(F)c1F)=N/O do in these assays?
RMI FANCM FP: 35*

Results for Cc1ccc(Nc2nc(N3CCCC3)nc(N3CCCC3)n2)cc1Cl ?
RMI FANCM FP: 55

Results for C(/C=C/c1ccco1)=N/Nc1nnc(-c2ccccc2)c(-c2ccccc2)n1 ?
RMI FANCM FP: 21*

How did Fc1ccc(Cn2c3ccccc3c3nn4cnnc4nc32)cc1 do in these assays?
RMI FANCM FP: 28*

How did O=C(Nc1nc(-c2cccs2)c(C(=O)C(F)(F)F)s1)c1cc(-c2ccccc2)nc2ccccc12 do in these assays?
RMI FANCM FP: 19*

Results for O=c1[nH]c(CSc2nc3ccccc3o2)nc2ccccc12 ?
RMI FANCM FP: 55

Results for COCCCn1c(C(=O)Nc2ccc3c(c2)OCO3)cc2c(=O)n3ccccc3nc21 ?
RMI FANCM FP: 64

How did CC(=O)c1cc(C#N)c(C)nc1C do in these assays?
RMI FANCM FP: 48

Results for CS/C(=C(/C#N)S(=O)(=O)C(C)C)N1CCCCC1 ?
RMI FANCM FP: 59

Results for O=c1[nH]c2c(s1)C1c3ccccc3OCC1CS2 (stereo unspecified) ?
RMI FANCM FP: -9

What do the screens show for `CCOC(=O)N1CCN(C(c2ccccn2)c2c(-c3ccccc3)n(O)c3ccccc23)CC1` (stereo unspecified)?
RMI FANCM FP: 26*

Results for Cc1ccc(-c2csc(/C(C#N)=C/Nc3ccc(Cl)c(C(F)(F)F)c3)n2)cc1 ?
RMI FANCM FP: 65

How did O=C(NCC(c1ccsc1)N1CCCCCC1)c1ccc(F)cc1 (stereo unspecified) do in these assays?
RMI FANCM FP: 67

What do the screens show for `CC(C)C(=O)Nc1ccc(SCC(=O)N2CCCc3ccccc32)nn1`?
RMI FANCM FP: 66

How did CC(C)N1CCc2c(sc(NC(=O)c3ccn(C)n3)c2C(N)=O)C1 do in these assays?
RMI FANCM FP: 74

Results for Cc1ccc(-c2csc(NC(=O)c3nc4ccccc4s3)n2)cc1 ?
RMI FANCM FP: 130

What do the screens show for `COc1ccc(S(=O)(=O)CCC(=O)Nc2nc3ccc4nc(C)sc4c3s2)cc1`?
RMI FANCM FP: 64

What do the screens show for `COc1ccc(NS(=O)(=O)c2ccc(NC(C)=O)cc2)cc1`?
RMI FANCM FP: 55

What do the screens show for `NC(=O)C1CCN(C(=O)CCc2nc3sc4c(c3c(=O)[nH]2)CCCCC4)CC1`?
RMI FANCM FP: 42

What do the screens show for `CC(C(=O)c1ccc(-c2ccccc2F)cc1)N1CCN(c2ccc(C#N)cc2)CC1` (stereo unspecified)?
RMI FANCM FP: 25*!

Results for O=C(CSc1nc2c(oc3ccccc32)c(=O)n1CC1CCCO1)Nc1cccc(Cl)c1 (stereo unspecified) ?
RMI FANCM FP: 67

How did CC(=O)N1CCc2c(sc(NC(=O)CS(=O)(=O)c3ccc(Cl)cc3)c2C(N)=O)C1 do in these assays?
RMI FANCM FP: 15*

Results for O=[N+]([O-])c1ccc(Sc2ccc(Cl)cc2Cl)c2nonc12 ?
RMI FANCM FP: 33*

How did O=C(CN1C(=O)CSc2ccccc21)N/N=C\c1ccc(Cl)cc1 do in these assays?
RMI FANCM FP: 130

Results for CCOc1c(N2CCN(c3c(OCC)c(=O)c3=O)CC2)c(=O)c1=O ?
RMI FANCM FP: 61

Results for CCSc1nnc(NC(=O)CSc2ncnc3c2cnn3-c2ccccc2)s1 ?
RMI FANCM FP: 55

How did CCOc1ccc(-c2noc(CSc3nc4ccsc4c(=O)n3-c3cccc(OC)c3)n2)cc1 do in these assays?
RMI FANCM FP: 104

Results for O=C(O)Cc1csc(Nc2cccc(C(F)(F)F)c2)n1 ?
RMI FANCM FP: 68

How did CCOC(=O)N1CCN(C(=O)CSc2nc(-c3ccccc3OC)nc3c2c(=O)n(C)c(=O)n3C)CC1 do in these assays?
RMI FANCM FP: 70

Results for Cc1coc(C)c1C(=O)O ?
RMI FANCM FP: 57

How did Oc1ccc(-c2[nH]ncc2Oc2ccccc2)c(O)c1O do in these assays?
RMI FANCM FP: 31*

Results for COc1cccc2c1C(=O)c1c(O)c3c(c(O)c1C2=O)C[C@@](O)(C(C)=O)C[C@@H]3O[C@H]1C[C@H](N)[C@H](O)[C@H](C)O1 ?
RMI FANCM FP: 65

How did CCOC(=O)/C(C#N)=C/c1ccc(-c2cccs2)s1 do in these assays?
RMI FANCM FP: 82

Results for CSc1scc2c1C(=O)/C(=C/N(C)C)CC2 ?
RMI FANCM FP: 33*

What do the screens show for `COc1cc(Br)cc(C=Nc2ccccc2O)c1O`?
RMI FANCM FP: 56

Results for O=C(c1ccccc1)c1ccc2c3c(cccc13)CC2 ?
RMI FANCM FP: 62

What do the screens show for `COc1ccccc1-c1cnn2c(N3CCN(Cc4ccccc4)CC3)cc(C)nc12`?
RMI FANCM FP: 60

Screening results: PubChem, Small Molecule Screening Facility, UW Madison
